± gives the standard deviation of the averaged measurements.
Experiments:
Molm13 = experiment: cell viability relative to DMSO control (bortezomib = 0%); higher = less growth inhibition; settings: 10 nM; 72 h
In short: (§1)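 Viability was determined with CellTiter-Glo luminescence. Acute myeloid leukemia cells (1000 per well, 50 µL) were exposed for 72 h to 679 approved and investigational compounds at a single 10 nM dose in 384-well plates. Percentages came from per-plate linear regression, setting DMSO-treated wells to 100% and positive-control-treated wells to 0%.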

Mv4-11 = experiment: as above; settings: 10 nM; 72 h
In short: as §1

SMILES: N#C/C(=C(/N)Sc1ccc(N)cc1)c1ccccc1C(F)(F)F
- cell viability (Molm13): 108 ± 28%
- cell viability (Mv4-11): 110 ± 8.3%

SMILES: CNCc1ccc(-c2cc(-c3nc(-c4ccc(S(=O)(=O)C(C)C)cc4)cnc3N)on2)cc1
- cell viability (Molm13): 106 ± 1.8%
- cell viability (Mv4-11): 101 ± 18%

SMILES: Cc1c(F)cc(C(=O)NC2CC2)cc1-c1ccc(C(=O)NCC(C)(C)C)cn1
- cell viability (Molm13): 92.1 ± 8%
- cell viability (Mv4-11): 118 ± 20%

SMILES: N#CC(=Cc1ccc2[nH]ccc2c1)C(N)=C(C#N)C#N
- cell viability (Molm13): 104 ± 20%
- cell viability (Mv4-11): 103.5 ± 0.36%

SMILES: Cc1ccc(F)c(NC(=O)Nc2ccc(-c3cccc4[nH]nc(N)c34)cc2)c1 [Linifanib (ABT-869)]
- cell viability (Molm13): 61.8 ± 4%
- cell viability (Mv4-11): 73.9 ± 13%

SMILES: Cc1ccc(CNc2ncnc3ccc(-c4ccc(CO)o4)cc23)o1
- cell viability (Molm13): 118 ± 2%
- cell viability (Mv4-11): 107 ± 12%

SMILES: N#C/C(=C\c1ccc(O)c(O)c1)C(=O)NCc1ccccc1 [AG-490 (Tyrphostin B42)]
- cell viability (Molm13): 103 ± 5.9%
- cell viability (Mv4-11): 105 ± 1.8%

SMILES: CS(=O)(=O)c1cccc(CNc2nc(Nc3ccc4c(c3)CCC(=O)N4)ncc2C(F)(F)F)c1
- cell viability (Molm13): 98.44 ± 0.67%
- cell viability (Mv4-11): 101 ± 4.3%

SMILES: Cc1cc(C)c(/C=C2\C(=O)Nc3ccccc32)[nH]1 [Semaxanib (SU5416)]
- cell viability (Molm13): 82.4 ± 11%
- cell viability (Mv4-11): 98 ± 16%

SMILES: Nc1cccc(-c2cc3c(Oc4cccc(O)c4)ncnc3[nH]2)c1
- cell viability (Molm13): 101 ± 14%
- cell viability (Mv4-11): 112 ± 13%

SMILES: O=c1c(-c2ccc(O)cc2)coc2cc(O)cc(O)c12 [Genistein]
- cell viability (Molm13): 104 ± 4.5%
- cell viability (Mv4-11): 122 ± 24%

SMILES: Cc1cn(-c2cc(NC(=O)c3ccc(C)c(Nc4nccc(-c5cccnc5)n4)c3)cc(C(F)(F)F)c2)cn1 [Nilotinib]
- cell viability (Molm13): 124 ± 9.8%
- cell viability (Mv4-11): 108 ± 16%

SMILES: CC#CC(=O)Nc1ccc2ncnc(Nc3cccc(Br)c3)c2c1
- cell viability (Molm13): 99.9 ± 3.4%
- cell viability (Mv4-11): 98.9 ± 4.2%
